Assay [1] addresses Aryl hydrocarbon receptor (Homo sapiens) (UniProt P35869). Nature of the assay: ATG_Ahr_CIS: Attagene CIS-FACTORIAL HepG2 Assay for human Aryl Hydrocarbon Receptor (Ahr) (AID 2282930). The settings on record: HepG2 AhR cis-factorial reporter transcription; actives raise or lower the signal. In outline:
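Reporter mRNA levels, quantified by RT-PCR and fluorescent capillary electrophoresis, reflect endogenous AhR transcriptional activity in HepG2 cells carrying transfected cis-promoter reporter constructs. Readout at 24 h post-dose; gain or loss fitted against DMSO baseline.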

Assay [2] can be described thus: ATG_GRE_CIS: Attagene CIS-FACTORIAL HepG2 Assay for human Glucocorticoid Response Elements (GRE) (AID 2282947). The settings on record: HepG2 GRE cis-reporter, Attagene multiplex mRNA; actives raise or lower the signal. In a few lines:
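Reporter transcripts read by RT-PCR with capillary electrophoresis fluorescence after a 24 h chemical exposure of HepG2 cells transiently transfected with multiple cis-element reporter units. Gain or loss fitted against DMSO.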

The target of assay [3] is Hypoxia-inducible factor 1-alpha (Homo sapiens) (UniProt Q16665). The experiment in a line: ATG_HIF1a_CIS: Attagene CIS-FACTORIAL HepG2 Assay for human Hypoxia Inducible Factor 1 (HIF1A) (AID 2282951). The settings on record: HepG2 Attagene cis-factorial HIF1a reporter transcription; actives raise or lower the signal. In a few lines: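 HepG2 cells transiently transfected with multiplexed cis-promoter reporter units; reporter mRNA read 24 h after dosing by RT-PCR, 6-FAM primer-extension labelling, HpaI digestion and capillary electrophoresis. Bidirectional fit versus DMSO baseline.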

Assay [4] concerns the target Transcription factor Sp1 (Homo sapiens) (UniProt P08047). Nature of the assay: ATG_Sp1_CIS: Attagene CIS-FACTORIAL HepG2 Assay for human Specificity Protein 1 (Sp1) (AID 2282961). Particulars: HepG2 Sp1 cis-reporter transcription, actives raise or lower the signal. In outline: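 HepG2 cells transiently transfected with multiple reporter transcription units driven by cis-regulatory elements; Sp1-responsive reporter mRNA measured 24 h after dosing by RT-PCR and capillary electrophoresis fluorescence, fitted bidirectionally against DMSO baseline.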

Assay [5] in a line: ATG_TA_CIS: Attagene CIS-FACTORIAL HepG2 Assay for human TA Basal Promoter (AID 2282964). Particulars: HepG2 Attagene CIS-factorial TA basal promoter reporter; actives raise or lower the signal. In outline:
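HepG2 cells transiently transfected with multiplexed cis-promoter reporter units, dosed 24 h. Reporter mRNA measured by RT-PCR, 6-FAM labelling, HpaI digestion and capillary electrophoresis; bidirectional fit versus DMSO baseline, serving as background control.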

Assay [6] is described as follows: ATG_TCF_b_cat_CIS: Attagene CIS-FACTORIAL HepG2 Assay for human T-Cell-Factor with beta-catenin (TCF/b-cat) (AID 2282965). The settings on record: HepG2 TCF/beta-catenin cis-reporter transcription, actives raise or lower the signal. In outline:
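Endogenous TCF/LEF activity read as reporter transcript level via RT-PCR and capillary electrophoresis fluorescence in transfected HepG2, 24 h exposure; gain or loss of signal fitted against DMSO controls.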

Assay [7] can be described thus: ATG_TAL_CIS: Attagene CIS-FACTORIAL HepG2 Assay for human TAL Basal Promoter (AID 2282966).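 Further: background control endpoint measuring basal TAL promoter reporter mRNA not a specific factor.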 Particulars: HepG2 Attagene cis-factorial TAL promoter reporter; actives raise or lower the signal. In a few lines:
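Endogenous transcription-factor activity is sensed in HepG2 cells through transfected cis-promoter reporter constructs. After 24 h dosing, reporter transcripts are quantified by RT-PCR and capillary electrophoresis. Gain or loss of signal is fitted relative to DMSO.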

Assay [8] is described as follows: ATG_TGFb_CIS: Attagene CIS-FACTORIAL HepG2 Assay for human Transforming Growth Factor (TGF) (AID 2282967). The settings on record: HepG2 Attagene CIS TGFb reporter, mRNA transcription; actives raise or lower the signal. In outline: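 HepG2 cells transiently transfected with cis-promoter-driven multiplexed reporter units; 24 h compound exposure. Reporter mRNA measured by RT-PCR, 6-FAM labeling, HpaI digestion and capillary electrophoresis; bidirectional fit versus DMSO baseline.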

The target in assay [9] is X-box-binding protein 1 (Homo sapiens) (UniProt P17861). Nature of the assay: ATG_Xbp1_CIS: Attagene CIS-FACTORIAL HepG2 Assay for human X-box Binding Protein 1 (XBP1) (AID 2282972). The settings on record: HepG2 XBP1 cis-element reporter, Attagene multiplex; actives raise or lower the signal. In a few lines: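 Read-out: fluorescent reporter mRNA fragments resolved by capillary electrophoresis after RT-PCR. Human HepG2 liver cells carried transfected cis-promoter reporter units and were exposed to chemicals for 24 hours. Gain or loss of signal fitted relative to DMSO baseline.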

Assay [10] addresses Transcriptional activator Myb (Homo sapiens) (UniProt P10242). Nature of the assay: ATG_Myb_CIS: Attagene CIS-FACTORIAL HepG2 Assay for human Myeloblastosis (Myb) Proto-Oncogene Transcription Factor (AID 2282986). The settings on record: HepG2 Attagene CIS-FACTORIAL Myb reporter transcription; actives raise or lower the signal. In a few lines:
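HepG2 cells were transiently transfected with cis-regulated multiple reporter transcription units reflecting endogenous Myb activity, then exposed to compound for 24 hours. Reporter mRNA was measured by RT-PCR with capillary electrophoresis; bidirectional fitting versus DMSO baseline.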

A short description of assay [11]: ATG_NFI_CIS: Attagene CIS-FACTORIAL HepG2 Assay for human Nuclear Factor I (NFI) (AID 2282989). Particulars: HepG2 cis-regulatory reporter, NFI response element transcription; actives raise or lower the signal. In outline:
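HepG2 cells transiently transfected with cis-element-driven multiplexed reporter transcription units, dosed for 24 h. Reporter mRNA quantified by RT-PCR, fluorescent labelling, HpaI digestion and capillary electrophoresis; bidirectional fit versus DMSO baseline.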

Assay [12] deals with Myc proto-oncogene protein (Homo sapiens) (UniProt P01106). Nature of the assay: ATG_Myc_CIS: Attagene CIS-FACTORIAL HepG2 Assay for human Myelocytomatosis (Myc) Proto-Oncogene Transcription Factor (AID 2282990). The settings on record: HepG2, Attagene cis-reporter transcription factor activity; actives raise or lower the signal. In outline: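 After 24 h chemical treatment of HepG2 cells carrying multiplexed cis-regulated reporter constructs, reporter transcripts quantified by RT-PCR and capillary electrophoresis of fluorescent fragments. Gain or loss fitted against DMSO baseline.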

Assay [13] is described as follows: ATG_NRF2_ARE_CIS: Attagene CIS-FACTORIAL HepG2 Assay for human Nuclear Factor Erythroid 2 Related Factor 2 (NFR2) response to Antioxidant Response Elements (ARE) (AID 2282992). The settings on record: HepG2 Attagene ARE/NRF2 reporter, transcription factor activity; actives raise or lower the signal. In a few lines:
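Readout: reporter mRNA quantified by RT-PCR plus FAM-labelled primer extension, HpaI digestion and capillary electrophoresis, 24 h after dosing transfected HepG2 cells. Gain or loss of signal is fitted bidirectionally against DMSO baseline.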

Assay [14] is described as follows: ATG_Oct_MLP_CIS: Attagene CIS-FACTORIAL HepG2 Assay for human Octamer-Binding Transcription Factor (Oct) (AID 2282993). The settings on record: HepG2 Attagene cis-factorial Oct reporter, mRNA; actives raise or lower the signal. In outline: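 HepG2 cells transiently transfected with cis-promoter-driven multiplexed reporter transcription units, dosed for 24 h. Reporter mRNA quantified by RT-PCR, fluorescent labelling, HpaI digestion and capillary electrophoresis; bidirectional fits versus DMSO baseline.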

The target in assay [15] is Peroxisome proliferator-activated receptor gamma (Homo sapiens) (UniProt P37231). The experiment in a line: ATG_PPARg_TRANS: Attagene TRANS-FACTORIAL HepG2 Assay for human Peroxisome Proliferator-activated Receptor-gamma (PPARg) (AID 2283007; active means hit-call score of the fitted dose curve at least 0.9, where 1 is the maximum). In a few lines: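 HepG2 cells transiently transfected with multiplexed GAL4-UAS reporter units and exogenous chimeric NR-Gal4 proteins; reporter mRNA quantified after 24 h compound exposure by RT-PCR, fluorescent labelling, HpaI digestion and capillary electrophoresis; gain-of-signal fitted versus DMSO baseline.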

For assay [16], the target named is Signal transducer and activator of transcription 3 (Homo sapiens) (UniProt P40763). The experiment in a line: ATG_STAT3_CIS: Attagene CIS-FACTORIAL HepG2 Assay for human Signal Transducer and Activator of Transcription 3 (STAT3) (AID 2282963). Particulars: HepG2, Attagene cis-factorial STAT3 reporter transcription; actives raise or lower the signal. In outline:
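Readout is reporter transcript quantified by RT-PCR and capillary electrophoresis, with 6-FAM primer extension and HpaI digestion. Total RNA is taken 24 h after dosing transiently transfected HepG2 carrying cis-regulated reporter units. Bidirectional fit against DMSO.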

A short description of assay [17]: ATG_VDRE_CIS: Attagene CIS-FACTORIAL HepG2 Assay for human Vitamin D Receptor Element (VDRE) (AID 2282968). Particulars: HepG2 VDRE cis-reporter transcription, actives raise or lower the signal. In a few lines: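 Readout is VDRE-driven reporter mRNA reflecting endogenous factor activity in human HepG2 cells, sampled 24 h post-dose. Quantification used labelled RT-PCR products separated by capillary electrophoresis; bidirectional analysis relative to DMSO.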

A short description of assay [18]: ATG_M_32_TRANS: Attagene TRANS-FACTORIAL HepG2 Assay for M32 Transcription Factor (Internal Marker) (AID 2282984; active means hit-call score of the fitted dose curve at least 0.9, where 1 is the maximum). The settings on record: HepG2 Attagene TRANS M32 internal marker reporter. In outline:
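Internal background reporter in transfected HepG2: after 24 h chemical exposure, RNA reverse-transcribed, reporter cDNA amplified, fluorescently labelled and HpaI-cut, then sized by capillary electrophoresis. Gain of signal fitted against DMSO control.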

The target of assay [19] is Cellular tumor antigen p53 (Homo sapiens) (UniProt P04637). The experiment in a line: ATG_p53_CIS: Attagene CIS-FACTORIAL HepG2 Assay for human p53 Transcription Factor (AID 2282994). Particulars: HepG2 p53 cis-element reporter, Attagene mRNA; actives raise or lower the signal. In a few lines: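 Read-out: reporter mRNA by RT-PCR plus capillary electrophoresis with fluorescence detection. Human HepG2 liver cells carried transfected multi-reporter cis-element constructs, dosed 24 h. Gain or loss of signal fitted bidirectionally against DMSO control.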

For assay [20] the target is unchanged. The experiment in a line: TOX21_p53_BLA_p4_ratio: Tox21 HCT-116 p53 Agonism Beta-lactamase Assay, Ratio, Phase 4 (AID 2283601; active means hit-call score of the fitted dose curve at least 0.9, where 1 is the maximum). In outline: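 Signal is the blue/green (460nm/530nm) ratio of cleaved versus uncleaved CCF4-AM substrate, read after 2 h substrate loading. Cells were HCT116 carrying the p53-responsive beta-lactamase reporter, dosed 16 h at 37C, 5% CO2; CellTiter-Glo measured in parallel.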

Records with an inconclusive call do not appear. Some compounds were tested as several samples or in several runs, with calls that do not always agree. The source made the active and inactive calls. How the source made its calls, unless noted: active means hit-call score of the fitted dose curve at least 0.9, where 1 is the maximum; inactive means score below 0.9.

Chain of Peroxisome proliferator-activated receptor gamma (Homo sapiens) (P37231 whole entry, looked up, the tested form may be a part): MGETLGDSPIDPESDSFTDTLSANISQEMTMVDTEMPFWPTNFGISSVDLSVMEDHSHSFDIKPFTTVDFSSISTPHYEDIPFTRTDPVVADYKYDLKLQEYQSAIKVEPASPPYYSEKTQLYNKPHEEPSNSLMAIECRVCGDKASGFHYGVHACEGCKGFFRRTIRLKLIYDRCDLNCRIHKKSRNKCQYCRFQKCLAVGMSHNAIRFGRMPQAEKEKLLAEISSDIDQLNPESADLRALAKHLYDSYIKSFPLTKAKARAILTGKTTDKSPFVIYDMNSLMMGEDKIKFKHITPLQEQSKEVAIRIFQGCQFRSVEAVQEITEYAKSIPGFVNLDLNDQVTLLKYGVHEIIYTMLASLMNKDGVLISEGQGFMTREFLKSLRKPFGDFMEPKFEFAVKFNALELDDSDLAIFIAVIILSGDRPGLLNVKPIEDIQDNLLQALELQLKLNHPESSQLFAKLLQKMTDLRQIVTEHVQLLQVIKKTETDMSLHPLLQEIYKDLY
Chain of Signal transducer and activator of transcription 3 (Homo sapiens) (P40763 whole entry, looked up): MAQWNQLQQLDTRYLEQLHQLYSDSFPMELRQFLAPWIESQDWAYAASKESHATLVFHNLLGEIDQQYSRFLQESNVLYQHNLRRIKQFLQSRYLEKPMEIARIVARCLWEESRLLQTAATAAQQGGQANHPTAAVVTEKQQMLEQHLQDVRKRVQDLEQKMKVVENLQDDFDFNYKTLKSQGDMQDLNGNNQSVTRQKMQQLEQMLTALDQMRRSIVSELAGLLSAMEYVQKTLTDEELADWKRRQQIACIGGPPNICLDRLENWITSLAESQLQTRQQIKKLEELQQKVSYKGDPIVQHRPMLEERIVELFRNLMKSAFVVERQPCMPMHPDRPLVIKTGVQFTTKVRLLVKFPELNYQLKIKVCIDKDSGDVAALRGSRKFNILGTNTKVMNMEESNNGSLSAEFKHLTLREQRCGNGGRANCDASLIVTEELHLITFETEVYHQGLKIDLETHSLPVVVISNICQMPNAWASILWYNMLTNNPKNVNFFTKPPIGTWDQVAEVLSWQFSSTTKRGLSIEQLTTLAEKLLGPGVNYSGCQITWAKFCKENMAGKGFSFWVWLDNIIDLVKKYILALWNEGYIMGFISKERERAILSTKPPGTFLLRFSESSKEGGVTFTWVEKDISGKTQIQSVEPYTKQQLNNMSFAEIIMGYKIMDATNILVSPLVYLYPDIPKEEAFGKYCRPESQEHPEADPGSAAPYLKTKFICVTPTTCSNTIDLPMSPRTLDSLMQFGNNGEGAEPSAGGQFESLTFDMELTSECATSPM
Chain of Cellular tumor antigen p53 (Homo sapiens) (P04637 whole entry, looked up): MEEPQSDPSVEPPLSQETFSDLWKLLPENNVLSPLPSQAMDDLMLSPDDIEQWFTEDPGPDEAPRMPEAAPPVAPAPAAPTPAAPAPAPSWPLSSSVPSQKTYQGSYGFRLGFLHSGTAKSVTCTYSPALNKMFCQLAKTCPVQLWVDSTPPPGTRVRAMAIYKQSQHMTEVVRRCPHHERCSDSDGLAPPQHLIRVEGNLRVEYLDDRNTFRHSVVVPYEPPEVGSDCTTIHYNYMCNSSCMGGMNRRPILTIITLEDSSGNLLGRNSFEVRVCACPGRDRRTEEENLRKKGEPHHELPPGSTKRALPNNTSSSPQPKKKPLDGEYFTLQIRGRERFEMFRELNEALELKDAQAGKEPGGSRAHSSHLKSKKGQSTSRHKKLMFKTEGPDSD
Chain of Aryl hydrocarbon receptor (Homo sapiens) (P35869 whole entry, looked up): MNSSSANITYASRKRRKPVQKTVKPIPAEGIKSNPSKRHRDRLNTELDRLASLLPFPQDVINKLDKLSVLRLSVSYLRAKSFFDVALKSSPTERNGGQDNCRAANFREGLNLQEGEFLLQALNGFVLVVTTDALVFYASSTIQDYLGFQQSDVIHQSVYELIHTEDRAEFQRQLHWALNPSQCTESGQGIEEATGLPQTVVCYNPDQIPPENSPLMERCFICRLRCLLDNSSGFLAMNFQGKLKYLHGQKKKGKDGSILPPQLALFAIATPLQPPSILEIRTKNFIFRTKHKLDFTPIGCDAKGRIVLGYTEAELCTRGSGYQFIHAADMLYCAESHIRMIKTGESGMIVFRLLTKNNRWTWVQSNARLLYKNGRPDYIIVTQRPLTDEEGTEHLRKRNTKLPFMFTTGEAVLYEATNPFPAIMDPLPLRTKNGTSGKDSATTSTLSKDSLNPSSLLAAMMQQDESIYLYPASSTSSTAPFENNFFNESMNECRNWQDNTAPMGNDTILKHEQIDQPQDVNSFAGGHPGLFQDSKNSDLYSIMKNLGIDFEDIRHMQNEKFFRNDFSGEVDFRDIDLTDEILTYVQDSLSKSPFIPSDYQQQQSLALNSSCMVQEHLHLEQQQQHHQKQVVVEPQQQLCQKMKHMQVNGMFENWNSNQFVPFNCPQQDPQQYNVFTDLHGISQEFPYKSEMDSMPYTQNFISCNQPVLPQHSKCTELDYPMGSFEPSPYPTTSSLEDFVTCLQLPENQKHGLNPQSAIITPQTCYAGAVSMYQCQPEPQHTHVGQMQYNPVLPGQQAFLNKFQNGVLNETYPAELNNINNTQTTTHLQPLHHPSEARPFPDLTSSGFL
Chain of X-box-binding protein 1 (Homo sapiens) (P17861 whole entry, looked up, the tested form may be a part): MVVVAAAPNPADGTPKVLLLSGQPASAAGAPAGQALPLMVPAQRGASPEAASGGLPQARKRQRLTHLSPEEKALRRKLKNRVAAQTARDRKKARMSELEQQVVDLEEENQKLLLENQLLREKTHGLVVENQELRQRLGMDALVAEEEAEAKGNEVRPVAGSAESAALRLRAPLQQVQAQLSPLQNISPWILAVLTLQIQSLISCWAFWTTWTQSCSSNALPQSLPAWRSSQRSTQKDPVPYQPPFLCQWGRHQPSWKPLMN
Chain of Hypoxia-inducible factor 1-alpha (Homo sapiens) (Q16665 whole entry, looked up): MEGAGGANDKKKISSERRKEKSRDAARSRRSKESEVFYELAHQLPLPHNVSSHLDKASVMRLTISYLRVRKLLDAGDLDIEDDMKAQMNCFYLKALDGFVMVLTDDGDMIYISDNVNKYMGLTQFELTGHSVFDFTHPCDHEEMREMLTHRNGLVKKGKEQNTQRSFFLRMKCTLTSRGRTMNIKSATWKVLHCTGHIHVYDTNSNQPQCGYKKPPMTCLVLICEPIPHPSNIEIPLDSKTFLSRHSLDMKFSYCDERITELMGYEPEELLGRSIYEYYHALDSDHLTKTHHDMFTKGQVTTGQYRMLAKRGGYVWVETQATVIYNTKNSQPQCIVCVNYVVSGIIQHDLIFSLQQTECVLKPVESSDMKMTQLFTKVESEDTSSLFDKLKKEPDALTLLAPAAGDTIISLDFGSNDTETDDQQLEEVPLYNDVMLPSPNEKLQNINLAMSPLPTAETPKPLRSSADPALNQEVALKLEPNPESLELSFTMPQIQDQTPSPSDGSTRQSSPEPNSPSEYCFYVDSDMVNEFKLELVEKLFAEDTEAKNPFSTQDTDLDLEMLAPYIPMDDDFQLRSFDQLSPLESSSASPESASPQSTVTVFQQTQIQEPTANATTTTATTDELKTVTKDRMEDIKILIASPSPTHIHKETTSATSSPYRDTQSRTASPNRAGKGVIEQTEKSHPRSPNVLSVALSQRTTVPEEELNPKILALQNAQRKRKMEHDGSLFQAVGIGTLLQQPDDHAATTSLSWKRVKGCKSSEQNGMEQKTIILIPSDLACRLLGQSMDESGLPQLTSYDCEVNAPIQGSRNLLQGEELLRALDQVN
Chain of Transcriptional activator Myb (Homo sapiens) (P10242 whole entry, looked up): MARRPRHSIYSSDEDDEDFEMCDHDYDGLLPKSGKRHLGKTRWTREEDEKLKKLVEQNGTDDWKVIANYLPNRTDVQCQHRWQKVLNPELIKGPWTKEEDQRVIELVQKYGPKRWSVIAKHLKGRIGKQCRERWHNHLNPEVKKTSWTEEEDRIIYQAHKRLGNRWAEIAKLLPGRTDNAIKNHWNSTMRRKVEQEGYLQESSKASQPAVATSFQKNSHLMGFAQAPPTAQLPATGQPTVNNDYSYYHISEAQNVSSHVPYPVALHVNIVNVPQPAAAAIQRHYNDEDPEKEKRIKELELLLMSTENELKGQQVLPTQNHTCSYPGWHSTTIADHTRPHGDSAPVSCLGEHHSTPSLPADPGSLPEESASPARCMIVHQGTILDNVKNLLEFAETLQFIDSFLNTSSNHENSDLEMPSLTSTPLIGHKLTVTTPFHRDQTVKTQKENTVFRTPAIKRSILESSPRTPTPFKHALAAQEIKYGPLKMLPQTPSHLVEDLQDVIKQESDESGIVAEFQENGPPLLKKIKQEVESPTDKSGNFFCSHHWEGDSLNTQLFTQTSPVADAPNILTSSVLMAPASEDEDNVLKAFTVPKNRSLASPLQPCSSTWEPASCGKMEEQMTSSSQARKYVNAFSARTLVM
Chain of Myc proto-oncogene protein (Homo sapiens) (P01106 whole entry, looked up, the tested form may be a part): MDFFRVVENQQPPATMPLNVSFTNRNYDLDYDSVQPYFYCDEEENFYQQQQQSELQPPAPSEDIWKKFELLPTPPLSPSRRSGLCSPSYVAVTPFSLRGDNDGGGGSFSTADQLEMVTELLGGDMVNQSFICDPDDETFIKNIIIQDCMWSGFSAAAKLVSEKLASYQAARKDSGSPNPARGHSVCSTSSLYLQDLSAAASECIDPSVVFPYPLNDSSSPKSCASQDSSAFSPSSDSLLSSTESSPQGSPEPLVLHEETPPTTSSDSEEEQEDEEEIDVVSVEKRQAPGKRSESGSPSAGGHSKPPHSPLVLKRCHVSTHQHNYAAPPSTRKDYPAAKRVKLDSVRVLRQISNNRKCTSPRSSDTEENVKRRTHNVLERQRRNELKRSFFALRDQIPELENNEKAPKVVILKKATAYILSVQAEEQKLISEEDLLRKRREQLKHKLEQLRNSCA

On to `O=[N+]([O-])O`, for which the result in assay [1], in assay [2], in assay [3], in assay [4], in assay [5] and in assay [6] was inactive. Moreover, the call in assay [7], in [8], in assay [9], in [10], in assay [11] and in assay [12] was inactive. In addition, the call in [13], in assay [14] and in assay [15] was inactive.
`CC(C)COP(=O)(OCC(C)C)OCC(C)C`: the AC50 in assay [1] was 73.3 µM (active); in assay [17] it was 55.8 µM (active); in assay [13], 37 µM (active); in assay [15], 49.8 µM (active). In addition, the outcome in [2], in assay [3], in assay [4], in assay [16], in assay [6] and in assay [7] was inactive. For the same molecule, the result in assay [8], in assay [9], in assay [18], in assay [10], in [11] and in assay [12] was inactive. Moreover, the molecule was classed as inactive in assay [14], in assay [19] and in [20].
Regarding `BrCBr`, the call in assay [1], in assay [2], in assay [3], in assay [4], in assay [16] and in assay [6] was inactive. Besides, the outcome in assay [7], in [8], in assay [17], in assay [9], in assay [18] and in [11] was inactive. Besides, the call in assay [12], in assay [13], in assay [14], in assay [19] and in assay [20] was inactive.
For `c1ccc(Nc2ccc3ccccc3c2)cc1`, the outcome in assay [2], in assay [3], in [4], in assay [16], in [5] and in assay [6] was inactive. In addition, the outcome in assay [7], in assay [8], in [9], in assay [18], in [10] and in [11] was inactive. For the same molecule, the molecule was classed as inactive in assay [12], in assay [14], in assay [19] and in [20]. The AC50 was 37 µM (active) in assay [13], 18 µM (active) in assay [15] and 73.5 µM (active) in assay [20].
As for `SCc1ccco1`, the molecule was classed as inactive in [1], in [2], in assay [3], in assay [4], in [16] and in assay [5]. The molecule was called inactive in [6], in assay [7], in [8], in assay [17], in [9] and in [18]. Moreover, the result in assay [10], in assay [12], in [14] and in assay [19] was inactive. The AC50 was 71.2 µM (active) in assay [13] and 27.9 µM (active) in [15].

In general, AC50 refers to the concentration giving half of the maximal activity seen.

Values taken from PubChem BioAssay (EPA / NIEHS).
